From publication PMC6925144, “A prospective compound screening contest identified broader inhibitors for Sirtuin 1” (Scientific Reports, 2019)

Target: NAD-dependent deacetylase Sirtuin 1 (human, UniProt Q96EB6)
Test: primary screen, percent inhibition; higher = more effect of the substance
Set-up: mean of n = 4
Conditions: 10 µM
Description: Note that the inhibitory assay was conducted with NAD+.

NAD-dependent deacetylase Sirtuin 1, sequence (Q96EB6 2-747 limits assumed): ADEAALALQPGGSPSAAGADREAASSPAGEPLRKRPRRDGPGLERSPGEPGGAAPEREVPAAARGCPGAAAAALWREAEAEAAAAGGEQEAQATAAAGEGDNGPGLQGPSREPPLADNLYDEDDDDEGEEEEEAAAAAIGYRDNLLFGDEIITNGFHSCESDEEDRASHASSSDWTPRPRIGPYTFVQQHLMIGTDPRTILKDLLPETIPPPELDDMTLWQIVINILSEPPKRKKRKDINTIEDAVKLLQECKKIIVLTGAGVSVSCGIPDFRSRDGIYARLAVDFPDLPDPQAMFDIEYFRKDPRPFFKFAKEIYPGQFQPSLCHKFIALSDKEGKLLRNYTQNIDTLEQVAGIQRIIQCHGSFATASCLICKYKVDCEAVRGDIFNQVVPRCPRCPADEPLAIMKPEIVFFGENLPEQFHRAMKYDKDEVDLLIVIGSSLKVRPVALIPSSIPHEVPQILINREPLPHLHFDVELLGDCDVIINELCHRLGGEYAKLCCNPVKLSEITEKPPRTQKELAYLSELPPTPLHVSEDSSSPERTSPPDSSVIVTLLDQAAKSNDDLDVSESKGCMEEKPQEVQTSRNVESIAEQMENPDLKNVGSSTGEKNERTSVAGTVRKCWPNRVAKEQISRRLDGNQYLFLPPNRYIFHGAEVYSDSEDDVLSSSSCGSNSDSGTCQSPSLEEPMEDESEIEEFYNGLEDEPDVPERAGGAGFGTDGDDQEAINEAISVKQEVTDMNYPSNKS

How did the “TSA(without NAD+) / Inhibitory assay (Promega kit) / Mean (%)” value (from here on “TSA(without NAD+) / Inhibitory assay … (%)”) turn out when `COc1ccc(N(C)S(=O)(=O)c2cccc(C(=O)Nc3ccc4ccccc4c3)c2)cc1` was run?
Its value is -4.02%.

With `O=C1/C(=C/NNC(=O)C23CC4CC(CC(C4)C2)C3)c2ccccc2C(=O)N1Cc1ccccc1` as the compound, how does the “TSA(without NAD+) / Inhibitory assay … (%)” value read?
The value was -173%.

With `Cc1cc(F)ccc1N1CCCC(Nc2ccc3nnnn3n2)C1` (stereo not shown) as the compound, how does the “TSA(without NAD+) / Inhibitory assay … (%)” value read?
The value was 6.7%.

Which “TSA(without NAD+) / Inhibitory assay … (%)” value does the source give for `Cc1ccc([N+](=O)[O-])cc1S(=O)(=O)Nc1ccc(C(=O)OC(C)C(=O)NC23CC4CC(CC(C4)C2)C3)cc1` (stereo not shown) here?
Its value is -3.81%.

With `Cc1ccc(C(=O)Nc2nc3ccc(NS(=O)(=O)c4ccc5c(c4)CCC(=O)N5)cc3s2)s1` as the compound, how does the “TSA(without NAD+) / Inhibitory assay … (%)” value read?
The value was 31.3%.

How did the “TSA(without NAD+) / Inhibitory assay … (%)” value turn out when `Cc1sc2nc(CSc3ccccc3)nc(N3CCC(C(N)=O)CC3)c2c1C` was run?
Its value is -36.8%.

How did the “TSA(without NAD+) / Inhibitory assay … (%)” value turn out when `O=C(COc1ccccc1C(=O)Nc1ccc(S(=O)(=O)Nc2nccs2)cc1)Nc1cccc(C(F)(F)F)c1` was run?
The value was 10.1%.

`Cc1nc(N2CCC(C(N)=O)CC2)c2c3c(sc2n1)CCCC3` was tested. Which “TSA(without NAD+) / Inhibitory assay … (%)” value did it give?
Its value is 11.5%.

For `O=C1/C(=C\c2cc(Br)cc(Br)c2O)CC/C1=C\c1cc(Br)cc(Br)c1O`, which “TSA(without NAD+) / Inhibitory assay … (%)” value is on record?
The value was 44.3%.

For `c1ccc(-c2[nH]c3c(ccc4ccccc43)c2-c2ccccc2)cc1`, which “TSA(without NAD+) / Inhibitory assay … (%)” value is on record?
Its value is -0.157%.

For `NCc1nc2c(cnn2-c2ccccc2)c(=O)[nH]1`, which “TSA(without NAD+) / Inhibitory assay … (%)” value is on record?
The value was 62.5%.

With `N#CC(C(=O)c1ccc(NS(=O)(=O)c2ccccc2)cc1)c1nc(-c2ccccn2)cs1` (stereo not shown) as the compound, how does the “TSA(without NAD+) / Inhibitory assay … (%)” value read?
Its value is -150%.

For `O=C(CCc1c[nH]c2ccccc12)Nc1nnc(-c2ccccc2)o1`, which “TSA(without NAD+) / Inhibitory assay … (%)” value is on record?
The value was 10.8%.

For `O=C1/C(=C/c2cnn(-c3ccccc3)c2)Oc2cc(O)ccc21`, which “TSA(without NAD+) / Inhibitory assay … (%)” value is on record?
Its value is 9.45%.

`COc1ccc2cc(/C=C/C(=O)Nc3ccc(C(N)=O)cc3)ccc2c1` was tested. Which “TSA(with NAD+) / Inhibitory assay (Promega kit) / Mean (%)” value (“TSA(with NAD+) / Inhibitory assay … (%)” for short) did it give?
Its value is 19.8%.

For `COc1ccc(N(C)S(=O)(=O)c2cccc(C(=O)Nc3ccc(-n4cnnn4)cc3)c2)cc1`, which “TSA(without NAD+) / Inhibitory assay … (%)” value is on record?
Its value is 26.1%.

How did the “TSA(with NAD+) / Inhibitory assay … (%)” value turn out when `Cc1cccc(NS(=O)(=O)c2cccc(C(=O)OCC(=O)NC(=O)NC34CC5CC(CC(C5)C3)C4)c2)c1` was run?
Its value is 31%.

Which “TSA(without NAD+) / Inhibitory assay … (%)” value does the source give for `Cc1sc2nc(-c3cccs3)nc(N3CCC(C(N)=O)CC3)c2c1C` here?
The value was -0.574%.

For `CCOc1cc(/C=N/NC(=O)c2cc3c(s2)CCCC3)ccc1OCC(=O)Nc1cccc(C(F)(F)F)c1`, which “TSA(without NAD+) / Inhibitory assay … (%)” value is on record?
The value was -2.14%.

How did the “TSA(without NAD+) / Inhibitory assay … (%)” value turn out when `Cc1nc(-c2ccc(CCNC(=O)c3ccc(NC(=O)c4cccs4)cc3)s2)cs1` was run?
Its value is 27%.

How did the “TSA(without NAD+) / Inhibitory assay … (%)” value turn out when `NC(=O)C1CCN(c2nc(CSc3ccccc3)nc3sc4c(c23)CCCC4)CC1` was run?
The value was 12.9%.

How did the “TSA(with NAD+) / Inhibitory assay … (%)” value turn out when `Cc1ccc(N(C)S(=O)(=O)c2cccc(C(=O)Nc3ccc(Br)c(C)c3)c2)cc1` was run?
The value was 27%.

For `NC(=O)C1CCN(c2nc(-c3cccnc3)nc3sc4c(c23)CCCC4)CC1`, which “TSA(with NAD+) / Inhibitory assay … (%)” value is on record?
Its value is 39.7%.

`Cc1ccc(C(=O)Nc2ccc(NC(=O)NCC3CCCO3)cc2)cn1` (stereo not shown) was tested. Which “TSA(without NAD+) / Inhibitory assay … (%)” value did it give?
The value was -1.1%.

For `NC(=O)C1CCN(c2nc(-c3cccs3)nc3sc4c(c23)CCCC4)CC1`, which “TSA(without NAD+) / Inhibitory assay … (%)” value is on record?
The value was 0.0174%.

Which “TSA(with NAD+) / Inhibitory assay … (%)” value does the source give for `Cc1ccc(N(C)S(=O)(=O)c2cccc(C(=O)Nc3ccc4c(c3)C(=O)N(C)C4=O)c2)cc1` here?
The value was 25%.

With `COc1ccc(NC(=O)CSc2nnc(Nc3ccc(SC(F)F)cc3)s2)cc1OC` as the compound, how does the “TSA(without NAD+) / Inhibitory assay … (%)” value read?
The value was 16.2%.

How did the “TSA(without NAD+) / Inhibitory assay … (%)” value turn out when `NC(=O)c1cccc(NC(=O)c2cc3c(s2)-c2ccccc2CC3)c1` was run?
Its value is 4.33%.

`COC(=O)c1cc(-c2csc(NC(=O)c3cccc(NC(=O)c4cnoc4C)c3)n2)c[nH]1` was tested. Which “TSA(without NAD+) / Inhibitory assay … (%)” value did it give?
Its value is 30.1%.

With `Cc1nc(N2CCC(C(N)=O)CC2)c2c3c(sc2n1)CCCCC3` as the compound, how does the “TSA(without NAD+) / Inhibitory assay … (%)” value read?
The value was 14.5%.

Which “TSA(without NAD+) / Inhibitory assay … (%)” value does the source give for `COc1ccc(NC(=O)c2ccc(NC(=O)COC(=O)C34CC5CC(CC(Br)(C5)C3)C4)cc2)cc1` here?
Its value is 17.2%.

How did the “TSA(without NAD+) / Inhibitory assay … (%)” value turn out when `O=C(Nc1cccc(S(=O)(=O)N2CCOCC2)c1)c1cn(-c2ccccc2)nc1-c1ccc(Cl)cc1` was run?
Its value is 13.8%.

For `O=C(NC(=S)Nc1ccc(-c2nc3ccccc3[nH]2)cc1)C12CC3CC(CC(C3)C1)C2`, which “TSA(without NAD+) / Inhibitory assay … (%)” value is on record?
Its value is 22.7%.

`CCCCCCCCNC(=O)/C(C#N)=C/c1c[nH]c2ccccc12` was tested. Which “TSA(without NAD+) / Inhibitory assay … (%)” value did it give?
Its value is 9.56%.

Which “TSA(without NAD+) / Inhibitory assay … (%)” value does the source give for `Cc1ccc(N(C)S(=O)(=O)c2cccc(C(=O)Nc3ccc(C(N)=O)cc3)c2)cc1` here?
The value was 0.783%.

`O=C(NN/C=C1/C(=O)N(c2cccc(C(F)(F)F)c2)C(=O)c2ccccc21)c1cccc(S(=O)(=O)Nc2ccccc2Cl)c1` was tested. Which “TSA(without NAD+) / Inhibitory assay … (%)” value did it give?
The value was -38.6%.

How did the “TSA(without NAD+) / Inhibitory assay … (%)” value turn out when `O=C(CSc1nnnn1-c1ccc(O)cc1)N1N=C(c2ccc3ccccc3c2)CC1c1ccccc1` (stereo not shown) was run?
Its value is 28.5%.

`CCn1c2ccccc2c2cc(NC(=O)C(C)OC(=O)c3cccc(S(=O)(=O)Nc4ccc(Cl)cc4)c3)ccc21` (stereo not shown) was tested. Which “TSA(without NAD+) / Inhibitory assay … (%)” value did it give?
Its value is 23.9%.

Which “TSA(with NAD+) / Inhibitory assay … (%)” value does the source give for `O=C1NC(=S)NC(=O)C1=Cc1cn(-c2ccccc2)nc1-c1cc2ccccc2o1` here?
Its value is 57.2%.

`CN(c1ccccc1)S(=O)(=O)c1cccc(NC(=O)CCCc2c[nH]c3ccccc23)c1` was tested. Which “TSA(without NAD+) / Inhibitory assay … (%)” value did it give?
Its value is -10.4%.
